Outcome and AC50 data for 17 compounds are collected here from PubChem BioAssay (EPA / NIEHS).

Conditions in all cases: mRNA level, 48 h; actives raise or lower the signal
Read-out in assay [1]: solute carrier (SLCO1B1), SLCO1B1 (gene 10599)
Description: LTEA_HepaRG_SLCO1B1: Life Technologies and Expression Analysis (LTEA) Assay for solute carrier (SLCO1B1) using HepaRG (AID 2283530). The method in brief:
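SLCO1B1 transcript levels were quantified by TaqMan qRT-PCR using three housekeeping genes for normalization. This followed 48 h chemical exposure (100 uM top, half-log, 8 points, 0.5% DMSO) of HepaRG liver cells, with gain or loss fitted relative to DMSO.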

Read-out in assay [2]: sulfotransferase 2A1 (SULT2A1), SULT2A1 (gene 6822)
The assay can be described thus: LTEA_HepaRG_SULT2A1: Life Technologies and Expression Analysis (LTEA) Assay for sulfotransferase 2A1 (SULT2A1) using HepaRG (AID 2283531). The method in brief: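 Expression change of SULT2A1, by qRT-PCR with three housekeeping-gene normalization, was scored bidirectionally versus DMSO. Cells: differentiated HepaRG, dosed in duplicate for 48 h across 8 points, highest 100 µM, half-log dilution, 0.5% DMSO.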

Read-out in assay [3]: Transforming Growth Factor (TGFA), TGFA (gene 7039)
Description: LTEA_HepaRG_TGFA: Life Technologies and Expression Analysis (LTEA) Assay for Transforming Growth Factor (TGFA) using HepaRG (AID 2283532). Summed up:
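HepaRG (human liver line), 48 h exposure, 8 conc. half-log down from 100 uM, 0.5% DMSO vehicle, duplicates; serum-free induction medium. TGFA mRNA by TaqMan qRT-PCR, ACTB/GAPDH/POLR2A normalization; gain/loss fit vs DMSO.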

Read-out in assay [4]: Transforming Growth Factor (TGFB1), TGFB1 (gene 7040)
Description: LTEA_HepaRG_TGFB1: Life Technologies and Expression Analysis (LTEA) Assay for Transforming Growth Factor (TGFB1) Transporter using HepaRG (AID 2283533). Summed up: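 TGFB1 transcript measured by qRT-PCR with normalisation to three housekeeping genes (ACTB, GAPDH, POLR2A); human HepaRG line treated in duplicate for 48 hr with an 8-point series topping at 100 uM, 0.5% DMSO vehicle, bidirectionally fitted.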

Read-out in another assay: TIMP1, TIMP1 (gene 7076)
The assay can be described thus: LTEA_HepaRG_TIMP1: Life Technologies and Expression Analysis (LTEA) Assay for TIMP1 using HepaRG (AID 2283534).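 For Outcome: TaqMan qRT-PCR signal normalized to ACTB GAPDH and POLR2A housekeeping genes.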 Summed up: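 Bidirectional change in TIMP1 transcript versus 0.5% DMSO, measured by TaqMan qRT-PCR with three housekeeping genes for normalization. HepaRG human liver cells dosed 48 h in duplicate, top concentration 100 uM with half-log dilutions.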

Read-out in assay [5]: Tumor necrosis factor receptor 1 (TNFRSF1A), TNFRSF1A (gene 7132)
Description: LTEA_HepaRG_TNFRSF1A: Life Technologies and Expression Analysis (LTEA) Assay for Tumor necrosis factor receptor 1 (TNFRSF1A) using HepaRG (AID 2283535). The method in brief:
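mRNA measured by qRT-PCR (TaqMan, Fluidigm arrays) against ACTB/GAPDH/POLR2A housekeepers after 48 h chemical exposure of HepaRG cells. Top concentration 100 uM, half-log 8-point series, duplicates; vehicle 0.5% DMSO, both fit directions.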

Read-out in assay [6]: Thyroid Hormone Responsive (THRSP), THRSP (gene 7069)
Description: LTEA_HepaRG_THRSP: Life Technologies and Expression Analysis (LTEA) Assay for Thyroid Hormone Responsive (THRSP) using HepaRG (AID 2283536). Summed up: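 mRNA induction or loss relative to 0.5% DMSO vehicle was fitted bidirectionally across an eight-point curve whose highest exposure was 100 uM. Human HepaRG liver cells received chemicals in duplicate over 48 h before RNA extraction.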

Read-out in assay [7]: UDP glucuronosyltransferase (UGT1A1), UGT1A1 (gene 54658)
Description: LTEA_HepaRG_UGT1A1: Life Technologies and Expression Analysis (LTEA) Assay for UDP glucuronosyltransferase (UGT1A1) using HepaRG (AID 2283538). The method in brief: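 Readout is UGT1A1 transcript level by qRT-PCR, normalized to three housekeeping genes, after 48 h chemical treatment of HepaRG cells. Concentrations ran from 100 uM down in half-log steps with 0.5% DMSO, and gain or loss relative to DMSO was fitted.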

Read-out in assay [8]: UDP glucuronosyltransferase (UGT1A6), UGT1A6 (gene 54578)
The assay can be described thus: LTEA_HepaRG_UGT1A6: Life Technologies and Expression Analysis (LTEA) Assay for UDP glucuronosyltransferase (UGT1A6) using HepaRG (AID 2283539). The method in brief:
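Expression was quantified by TaqMan qRT-PCR on Fluidigm arrays with ACTB/GAPDH/POLR2A normalization and bidirectional fitting against 0.5% DMSO. HepaRG cells (~100,000/well) were treated in duplicate for 48 h at eight half-log concentrations up to 100 uM in serum-free induction medium.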

Read-out in assay [9]: Cellular tumor antigen p53 (Homo sapiens) (UniProt P04637)
Description: LTEA_HepaRG_TP53: Life Technologies and Expression Analysis (LTEA) Assay for Tumor Protein P53 (TP53) using HepaRG (AID 2283537). Summed up: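 TP53 transcript measured by qRT-PCR, normalized to three housekeeping genes, after 48 h treatment of human HepaRG cultures with chemicals from 100 uM downward in half-log steps (0.5% DMSO vehicle, serum-free induction medium). Up- or down-regulation fitted against DMSO.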

The source made the active and inactive calls. Rule for the calls: active = hit-call score of the fitted dose curve at least 0.9, where 1 is the maximum; inactive = score below 0.9.

Sequence of Cellular tumor antigen p53 (Homo sapiens) (P04637 whole entry, looked up): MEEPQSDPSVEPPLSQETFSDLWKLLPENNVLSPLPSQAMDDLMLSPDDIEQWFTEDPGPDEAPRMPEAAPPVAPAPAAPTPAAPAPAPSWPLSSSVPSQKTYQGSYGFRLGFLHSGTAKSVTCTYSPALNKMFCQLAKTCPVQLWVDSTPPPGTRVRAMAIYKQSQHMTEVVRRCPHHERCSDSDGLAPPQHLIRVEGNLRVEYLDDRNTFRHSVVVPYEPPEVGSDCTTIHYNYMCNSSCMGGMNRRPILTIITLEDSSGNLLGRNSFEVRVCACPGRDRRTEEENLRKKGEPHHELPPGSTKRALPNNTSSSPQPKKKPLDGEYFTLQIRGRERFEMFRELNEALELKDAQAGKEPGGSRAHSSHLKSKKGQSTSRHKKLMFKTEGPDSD

Take `Cc1c(COC(=O)[C@@H]2[C@H](/C=C(\Cl)C(F)(F)F)C2(C)C)cccc1-c1ccccc1`: the outcome in [1] is “inactive”; in assay [2], “inactive”; in assay [3] it was “inactive”; in assay [4] it was “inactive”; with TIMP1, TIMP1 (gene 7076) it was “inactive”; in [5], “inactive”. For the same compound, the compound was called inactive in [6] and in assay [8]. Also, the AC50 in [7] is 11.7 µM (active).

As for `CN=C=S`, the outcome in assay [1] was “inactive”; in assay [2], “inactive”; in assay [3] it was “inactive”; in [4] it was “inactive”; with TIMP1, TIMP1 (gene 7076) it was “inactive”; in assay [5] it was “inactive”. Also, the call in assay [6], in assay [9], in assay [7] and in [8] was inactive.

Regarding `Nc1cnn(-c2ccccc2)c(=O)c1Cl`, the outcome in assay [1] is “inactive”; in [2], “inactive”; in assay [3] it was “inactive”; in assay [4], “inactive”; in the assay with TIMP1, TIMP1 (gene 7076) it was “inactive”; in [5], “inactive”. The result in assay [6], in assay [9] and in assay [8] was inactive. For the same compound, the AC50 in assay [7] was 50 µM (active).

With `CCN(CC)c1nc(C)cc(OP(=S)(OC)OC)n1`, the outcome in [1] was “inactive”; in assay [2] it was “inactive”; in [3], “inactive”; in assay [4] it was “inactive”; with TIMP1, TIMP1 (gene 7076), “inactive”; in [5] it was “inactive”. Besides, the compound was classed as inactive in assay [6]. The AC50 in assay [7] was 12.8 µM (active); in assay [8], 3.58 µM (active).

In the case of `N#CN=C1SCCN1Cc1ccc(Cl)nc1`, the outcome was “inactive” in assay [1]; “inactive” in assay [2]; “inactive” in [3]; “inactive” in [4]; “inactive” in the assay with TIMP1, TIMP1 (gene 7076); “inactive” in assay [5]. The result in assay [6], in [9], in [7] and in [8] was inactive.

As for `CO/N=C(/C1=NOCCO1)c1ccccc1Oc1ncnc(Oc2ccccc2Cl)c1F`, the AC50 in assay [1] is 31.1 µM (active); in assay [2] it was 33.9 µM (active); in [3], 31.2 µM (active); with TIMP1, TIMP1 (gene 7076), 50 µM (active); in [6], 27.1 µM (active); in assay [7], 35.8 µM (active). Besides, in assay [8], the AC50 was 50 µM (active). For the same compound, the compound was called inactive in [4] and in assay [5].

As to `CCOc1nc(C(Cl)(Cl)Cl)ns1`, the AC50 in [1] is 1.88 µM (active); in assay [3], 1.14 µM (active); in assay [4], 0.687 µM (active); in assay [6], 1.06 µM (active). Besides, the outcome in assay [2] was “inactive”; with TIMP1, TIMP1 (gene 7076), “inactive”; in assay [5], “inactive”; in [7], “inactive”; in assay [8], “inactive”.

Take `CC(C)NC(=O)N1CC(=O)N(c2cc(Cl)cc(Cl)c2)C1=O`: the AC50 in assay [1] was 15.6 µM (active); in assay [2], 13.1 µM (active); in assay [6], 50 µM (active); in assay [7] it was 4.3 µM (active). In addition, the outcome was “inactive” in assay [3]; “inactive” in assay [4]; “inactive” in the assay with TIMP1, TIMP1 (gene 7076); “inactive” in [5]; “inactive” in assay [9]; “inactive” in [8].

For `CCN(CC)C(=O)C(C)Oc1cccc2ccccc12` (centres undefined), the outcome was “inactive” in [1]; “inactive” in assay [2]; “inactive” in [3]; “inactive” in assay [4]; “inactive” with TIMP1, TIMP1 (gene 7076); “inactive” in assay [5]. The call in [6], in assay [9] and in [8] was inactive. Besides, the AC50 in assay [7] is 12.9 µM (active).

On to `CSC(=O)c1c(C(F)F)nc(C(F)(F)F)c(C(=O)SC)c1CC(C)C`, for which the outcome in assay [1] was “inactive”; in assay [2] it was “inactive”; in [3], “inactive”; in assay [4], “inactive”; with TIMP1, TIMP1 (gene 7076) it was “inactive”; in assay [5], “inactive”. The result in [6], in [9] and in assay [8] was inactive. The AC50 in assay [7] was 11.7 µM (active).

For `CN/C(=N\[N+](=O)[O-])NCc1cnc(Cl)s1`, the outcome is “inactive” in assay [1]; “inactive” in [2]; “inactive” in [3]; “inactive” in assay [4]; “inactive” with TIMP1, TIMP1 (gene 7076); “inactive” in assay [5]. In addition, the result in assay [9] and in assay [8] was inactive. Further, the AC50 in assay [6] and in assay [7] was 50 µM (active) in each case.

As to `CS(=O)(=O)c1ccc(C(=O)C2C(=O)CCCC2=O)c([N+](=O)[O-])c1`, the outcome in assay [1] is “inactive”; in assay [2] it was “inactive”; in assay [3], “inactive”; in assay [4], “inactive”; with TIMP1, TIMP1 (gene 7076), “inactive”; in [5], “inactive”. In addition, the compound was classed as inactive in assay [6], in assay [9], in assay [7] and in assay [8].

As for `C=CCOC(=O)C(C)(C)OC(=O)c1cc(-n2c(=O)cc(C(F)(F)F)n(C)c2=O)ccc1Cl`, the outcome in [1] was “inactive”; in [2], “inactive”; in [3] it was “inactive”; in [4], “inactive”; with TIMP1, TIMP1 (gene 7076), “inactive”; in assay [5], “inactive”. Besides, the call in assay [6] and in assay [8] was inactive. Besides, in [7], the AC50 was 23.1 µM (active).

For the compound `CCCC(=NOCC)C1=C(O)CC(CC(C)SCC)CC1=O` (centres undefined), the outcome in assay [1] is “inactive”; in assay [2], “inactive”; in assay [3] it was “inactive”; in assay [4] it was “inactive”; in the assay with TIMP1, TIMP1 (gene 7076) it was “inactive”; in [5], “inactive”. The call in assay [6] and in [8] was inactive. Also, in [7], the AC50 was 50.2 µM (active).

In the case of `COP(=O)(OC)O/C(C)=C/C(=O)N(C)C`, the outcome in assay [1] is “inactive”; in assay [2], “inactive”; in assay [3], “inactive”; in assay [4] it was “inactive”; in the assay with TIMP1, TIMP1 (gene 7076), “inactive”; in assay [5], “inactive”. The compound was classed as inactive in [6], in assay [9], in [7] and in assay [8].

For `Cn1c(-c2ccccc2)cc(-c2ccccc2)[n+]1C`, the AC50 in assay [1] was 18.6 µM (active); in [2], 50 µM (active); with TIMP1, TIMP1 (gene 7076), 82.9 µM (active); in assay [5] it was 72.2 µM (active); in assay [6] it was 50 µM (active); in assay [9], 86.5 µM (active). Further, the results for the AC50 in assay [7] and in assay [8] were 39.9 µM (active) and 75.2 µM (active), respectively. Moreover, the compound was called inactive in assay [3] and in assay [4].

Consider `CCC(C)n1c(=O)[nH]c(C)c(Br)c1=O` (centres undefined), for which the AC50 in [1] was 29 µM (active); in assay [2], 24.9 µM (active); in [6], 18.5 µM (active); in [7], 5.95 µM (active). For the same compound, the outcome in assay [3] was “inactive”; in assay [4] it was “inactive”; with TIMP1, TIMP1 (gene 7076), “inactive”; in assay [5], “inactive”; in assay [9], “inactive”; in assay [8], “inactive”.
